The values below come from PubChem BioAssay (NCI).

About 79,000 compounds went through this panel and 15% of them were active in at least one assay; those are over-represented in the sample as a whole. Unmarked numbers belong to inactive results. Active and inactive are the calls of the source. Cut-off read from the data, not from the text of the source: active = growth inhibition above about 70%; inactive = the rest.

Assay [1] can be described thus: NCI Yeast Anticancer Drug Screen. Data for the rad50 strain (AID 155).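 Note: 0% = growth of vehicle-only cultures of the same strain.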 Particulars: S. cerevisiae rad50 strain growth inhibition; at 50.0 µM; hits give high values. A digest of the protocol: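 Cells are treated with compound, grown, and their growth is then scored against vehicle-only cultures of the same repair-deficient yeast strain.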
Assay [2] can be described thus: NCI Yeast Anticancer Drug Screen. Data for the mec2-1 strain (AID 157). Particulars: S. cerevisiae mec2-1 strain, at 50.0 µM, hits give high values. The essentials:
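Using mec2-1 yeast: add compound, measure growth, express inhibition versus vehicle-treated cultures.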

Assay [3] in a line: NCI Yeast Anticancer Drug Screen. Data for the sgs1 mgt1 strain (AID 161).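 Note: 0% = growth of cultures given vehicle only.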 Particulars: S. cerevisiae sgs1 mgt1 strain, at 50.0 µM, hits give high values. The essentials: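 Growth of a repair-deficient yeast mutant was monitored after compound treatment and expressed as inhibition relative to vehicle-treated cultures.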
The nature of assay [4]: NCI Yeast Anticancer Drug Screen. Data for the cln2 rad14 strain (AID 165).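 Note: 0% = growth equal to vehicle treated cultures.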 To be noted: S. cerevisiae cln2 rad14 strain, at 50.0 µM, hits give high values. The essentials: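 Yeast strain cln2 rad14, bearing defects in cell cycle control and DNA repair, serves as the test system; values reflect growth inhibition compared with vehicle.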
Assay [5] can be described thus: NCI Yeast Anticancer Drug Screen. Data for the bub3 strain (AID 167). Particulars: S. cerevisiae bub3 mutant strain, at 50.0 µM, hits give high values. A digest of the protocol:
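Part of a panel of yeast mutants defective in DNA damage repair or cell cycle regulation. Each strain is grown with compound, and inhibition is calculated relative to solvent-treated cultures.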

Assay [6] can be described thus: NCI Yeast Anticancer Drug Screen. Data for the mlh1 rad18 strain (AID 175). To be noted: S. cerevisiae mlh1 rad18 strain growth inhibition; at 50.0 µM; hits give high values. A digest of the protocol: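 Steps: expose repair-defective yeast to compound; measure growth; express inhibition against vehicle-treated controls.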

For the compound `CC#Cc1c(O)c2c(c(O)c1C#CC)C(=O)c1ccccc1C2=O`, the growth inhibition in assay [1] is -1.3%; in assay [2], -30%; in assay [3] it was -25.4%; in assay [4], -8.95%; in assay [5], -3%; in assay [6], -29.8%.

With `COC(=O)c1ccc(/C=C(\c2ccc([N+](=O)[O-])o2)S(=O)(=O)c2ccc(NC(C)=O)cc2)o1`, the growth inhibition was 84.7% (active) in assay [1]; 66% in assay [2]; 90.8% (active) in assay [3]; 71.7% (active) in assay [4]; 34.8% in assay [5]; 88.5% (active) in assay [6].

Take `NS(=O)(=O)c1ccc(NC(=O)C2C(=O)N(c3ccc(S(N)(=O)=O)cc3)C(=O)/C2=N/O)cc1` (centres undefined): the growth inhibition in assay [1] is 9.55%; in assay [2] it was 0.25%; in assay [3], 9.8%; in assay [4], -26.4%; in assay [5], 2%; in assay [6], 33.1%.

With `ClC1(Cl)CC1c1ccccc1` (centres undefined), the growth inhibition in assay [1] is 0.1%; in assay [2], 11.9%; in assay [3] it was 6.8%; in assay [4] it was -9.7%; in assay [5], 1.45%; in assay [6], 14.7%.

For the compound `C=C(C)C1CC(=O)C2(C)C(C1)OC(=O)C2C(=O)OCC` (centres undefined), the growth inhibition in assay [1] is 11.6%; in assay [2], -0.65%; in assay [3], -8.3%; in assay [4], 8.95%; in assay [5] it was 0.1%; in assay [6], -6.65%.

On to `CCN(CC)CC(O)c1ccc2c(ccc3ccccc32)c1` (centres undefined), for which the growth inhibition is 12.5% in assay [1]; -5% in assay [2]; 9.2% in assay [3]; -32% in assay [4]; -3.45% in assay [5]; 12% in assay [6].

For the compound `FC(F)(F)C(F)(F)C(F)(F)C(F)(F)C(F)(F)C(F)(F)C(F)(F)c1noc(C(F)(F)C(F)(F)C(F)(F)C(F)(F)C(F)(F)C(F)(F)C(F)(F)F)n1`, the growth inhibition in assay [1] was -0.55%; in assay [2] it was 6.5%; in assay [3], -5.4%; in assay [4], -5.25%; in assay [5], 0.85%; in assay [6] it was 17.4%.

For `CCNC(=O)OC(C)C(O)c1ccccc1` (centres undefined), the growth inhibition is 0.05% in assay [1]; 11.6% in assay [2]; 33.2% in assay [3]; 6.8% in assay [4]; -19.6% in assay [5]; 29.2% in assay [6].

For `CCOC(=O)/C(=C(/N)C1OC(COC(c2ccccc2)(c2ccccc2)c2ccccc2)C2OC(C)(C)OC12)C1CC(=O)N(C)C1=O` (centres undefined), the growth inhibition in assay [1] is -4.35%; in assay [2], 16.1%; in assay [3], 12.7%; in assay [4] it was -27.8%; in assay [5] it was -7.35%; in assay [6], 41.5%.

Regarding `Cc1cccc(C)c1N=Nc1ccc(O)c(CN(C)C)c1`, the growth inhibition in assay [1] is -6.2%; in assay [2], -14.7%; in assay [3], -12.1%; in assay [4], -3.6%; in assay [5], 22.6%; in assay [6], -8.85%.

Take `COC(=O)C(Cc1cc(OC)c(OC)c(OC)c1)(NC(=O)c1ccccc1)P(=O)(OC)OC` (centres undefined): the growth inhibition is -14.2% in assay [1]; -1.75% in assay [2]; -38.4% in assay [3]; -51.6% in assay [4]; 1.05% in assay [5]; -9.7% in assay [6].

With `C/C=C/C=N/N(C(=O)c1cc([N+](=O)[O-])cc([N+](=O)[O-])c1)C1=NC(c2ccccc2)C(c2ccccc2)=NN1` (centres undefined), the growth inhibition was 41.9% in assay [1]; 24.4% in assay [2]; 13% in assay [3]; 41.1% in assay [4]; 15.3% in assay [5]; 26.3% in assay [6].

As for `O=C(O)c1cc(CC2Cc3cc4c(cc3C2=O)CCC4)cc2c1CCC2` (centres undefined), the growth inhibition in assay [1] was -27.4%; in assay [2], -30.1%; in assay [3], -21.6%; in assay [4], 6.05%; in assay [5] it was -18.8%; in assay [6], -21.8%.

Regarding `O=c1c(-c2ccc(O)cc2)coc2cc(OC3OC(CO)C(O)C(O)C3O)cc(O)c12` (centres undefined), the growth inhibition in assay [1] is -35.5%; in assay [2] it was -26.8%; in assay [3], -40.8%; in assay [4], -10.7%; in assay [5], -60.2%; in assay [6] it was -83.3%.

Regarding `Nc1nc(-c2cccc(S(=O)(=O)O)c2)c([N+](=O)[O-])c(=O)[nH]1`, the growth inhibition in assay [1] is -10%; in assay [2] it was -8.05%; in assay [3] it was -15.7%; in assay [4], 10.2%; in assay [5] it was -24.6%; in assay [6], 17.6%.

Regarding `CC(=O)Nc1ncc(Sc2ccc([N+](=O)[O-])cc2)s1`, the growth inhibition in assay [1] is -6.5%; in assay [2], -30.9%; in assay [3] it was -8.35%; in assay [4], 15.3%; in assay [5] it was -11.8%; in assay [6], 5.65%.

Regarding `O=C1c2ccccc2C(=O)C2C1C(c1ccccc1)N(c1ccccc1)C2c1ccccc1` (centres undefined), the growth inhibition is -16.4% in assay [1]; -1.55% in assay [2]; -7.1% in assay [3]; 5.75% in assay [4]; 2.65% in assay [5]; -3.1% in assay [6].

On to `CCCc1cc2c3c(c(=O)oc2cc1O)CCCC3`, for which the growth inhibition is 94.8% (active) in assay [1]; 75.6% (active) in assay [2]; 92.5% (active) in assay [3]; 89% (active) in assay [4]; 92.7% (active) in assay [5]; 96.4% (active) in assay [6].

Turning to `CCOc1cc2c(cc1O)/C(=N\O)C[C@@H]1[C@@H]2CC[C@]2(C)[C@@H](O)CC[C@@H]12`, the growth inhibition in assay [1] was 31.6%; in assay [2], 13%; in assay [3] it was 57.2%; in assay [4], 20.6%; in assay [5], 24.2%; in assay [6], -9.15%.
